Each structure is given as a SMILES string. In all, about 52,000 compounds went through this assay and about 4,300 (8.3%) were called active. This excerpt belongs to a sample that is enriched for actives. Unmarked numbers belong to inactive results. No stated cut-off is given here; in the data, active means survival mostly below about 52% (no sharp cut-off); inactive means mostly above about 56%.

In this assay the test system is DeltatarO mutant. Briefly: growth inhibition of S. aureus wild type versus tarO mutant, primary screen, teichoic acid synthesis inhibitors, RN4220, OD600 (AID 463173). The conditions noted are these: OD600, 18 h, active compounds read low, screened at 18.75 µg/mL (by protocol).
As to `CCOC(=O)c1oc2ccccc2c1CN(C)CCc1ccccc1`, the survival was 70%.
For `COc1ccccc1NC(=O)Cn1c(=O)n(-c2cccc(Cl)c2)c(=O)c2sc3ccccc3c21` the value was 103%; for `Cc1ccc(N2CCN(Cc3nnc(-c4ccccc4F)o3)CC2)c(C)c1`, 22% (active); for `Cc1ccc(CNC(=O)c2sc3nc4n(c(=O)c3c2C)CCCCC4)cc1`, 53% (active).
`CCc1cccc(C)c1NC(=O)CCCn1nc(C)c2sc3ccccc3c2c1=O`: the survival was 86%.
As for `COc1cccc(CNC(=O)CCc2nc(-c3ccc(C)cc3)no2)c1`, the survival is 145%.
For `COc1cc2c(cc1OC)C(c1cccc(Cl)c1)CC(=O)N2` (configuration not stated) the value was 63%; for `Cc1cccc(OCC(=O)Nc2ccc(-c3nc4ccccc4o3)cc2)c1C`, 52% (active); for `CCOc1cccc2cc(-c3nc4ccc(C(=O)O)cc4[nH]3)c(=O)oc12`, 69%.
For `Cc1nc2sccn2c1-c1csc(Nc2cccc(Cl)c2C)n1` the value was 15% (active).
In the case of `CCOc1ccc(NC(=O)c2c(NC(=O)c3cccs3)sc3c2CCC(C(C)(C)C)C3)cc1` (configuration not stated), the survival was 67%.
For `CCOCCCNC(=O)C1CCCN(c2ncnc3onc(C)c23)C1` (configuration not stated) the value was 68%; for `CCCCC(=O)N1CC(=O)Nc2ccc(F)cc2C1c1ccc(F)cc1` (configuration not stated), 60%; for `Cc1ccc(S(=O)(=O)N2CCN(S(=O)(=O)c3ccc(C)cc3)CC2)cc1`, 96%.
As for `CCCOc1cccc(C2c3c(oc4ccc(F)cc4c3=O)C(=O)N2c2nc(C)c(C(C)=O)s2)c1` (configuration not stated), the figure is 65%; as for `COC(=O)c1ccc(NC(=O)CC2C(=O)N(c3cccc(OC)c3)C(=O)N2Cc2cccc(OC)c2)cc1` (configuration not stated), 105%.
For the molecule `CCC(Oc1ccccc1)C(=O)Nc1nnc(S(=O)(=O)N2CCCC2)s1` (configuration not stated), the survival is 103%.
For the molecule `N#CC(C#N)=Cc1cn(CC(=O)Nc2ccccc2)c2ccccc12`, the survival is 66%.
As for `COc1cc2[nH]c(=O)n(CCCCCC(=O)N3CCN(c4cccc(C(F)(F)F)c4)CC3)c(=O)c2cc1OC`, the figure is 83%.
Take `CCOC(=O)c1ccccc1NC(=O)Cn1nnc2sc3c(c2c1=O)CCCC3`: the survival is 63%.
`CCN(Cc1ccccc1)C(=O)Cn1c(=O)cc(C)c2c(C)nn(-c3cccc(F)c3)c21`: the survival is 72%.
For `O=C(CN1C(=O)CSc2ccc(S(=O)(=O)N3CCCCC3)cc21)NCc1ccc(F)cc1Cl` the value was 79%.
For `Cc1cccc(NC(=O)C2CCCN(c3nc4ccccc4s3)C2)c1C` (configuration not stated) the value was 83%; for `O=C(Nc1cccc(NC(=O)c2ccccc2F)c1)c1ccccc1`, 77%; for `Cc1cccc(NC(=O)C(NS(=O)(=O)c2cccc3nsnc23)c2ccccc2)c1C` (configuration not stated), 95%.
Take `Cc1cc(C)c(Cn2c(=O)n(Cc3ccccc3)c(=O)c3c(C)c(C)sc32)c(C)c1`: the survival is 49%.
Take `COc1ccc(Cl)cc1NC(=O)c1cc2nc(-c3ccc(C)cc3)cc(C(F)(F)F)n2n1`: the survival is 78%.
As for `CC1=Nc2cc(C(=O)NCCc3ccc(Cl)cc3)ccc2Sc2ccc(C)cc21`, the figure is 56%.
As for `COc1ccc(CNc2nc(-c3ccco3)nn2C(=O)CC(C)C)cc1`, the figure is 103%; as for `CCOc1ccccc1NC(=O)c1c(NC(=O)C(C)Oc2ccc(Cl)cc2)sc2c1CCCCC2` (configuration not stated), 83%.
For `COC(=O)c1cc(NC(=O)c2nn(C)c3c2CSc2ccccc2-3)cc(C(=O)OC)c1` the value was 88%; for `Cc1cccc2c1N(Cc1ccccc1OCCC(C)C)C(=O)C2=O`, 2% (active).
As to `COC(=O)c1ccc(Cn2nnc3c(=O)[nH]c(C4CCCN(S(=O)(=O)c5ccccc5)C4)nc32)cc1` (configuration not stated), the survival was 99%.
As for `CC(C)(C)c1ccc(CN(Cc2ccco2)Cc2nnnn2C2CCCCC2)cc1`, the figure is 105%.
As for `O=C(CCSc1nnc(-c2ccco2)o1)Nc1ccccc1`, the figure is 86%; as for `CN(C)C(=O)c1ccc(NC(=O)Cn2nc(-c3ccccc3)c3ccccc3c2=O)cc1`, 39% (active); as for `CC1CN(C(=O)Nc2ccc(C(=O)NCCc3ccccc3Cl)cc2)c2ccccc2S1` (configuration not stated), 61%.
On to `Cc1cccc(C)c1OCCn1c(C2CC(=O)N(c3cccc(Cl)c3)C2)nc2ccccc21` (configuration not stated), for which the survival is 57%.
As for `COC(=O)c1ccccc1NC(=O)c1ccc2c(c1)CCN2S(C)(=O)=O`, the survival was 94%.
For `CC(=O)Nc1ccc(NC(=O)C(NC(=O)C2CCC(C)CC2)C(C)C)cc1` (configuration not stated) the value was 128%; for `O=C(Nc1c(-c2ccccc2)nc2ccccn12)c1ccccc1F`, 48%; for `CC(Sc1oc(-c2cccs2)nc1S(=O)(=O)c1ccccc1)c1ccccc1` (configuration not stated), 44% (active).
As for `Cc1ccc(Cn2ccc(NC(=O)c3cc(-c4ccc(Cl)c(Cl)c4)on3)n2)cc1`, the figure is 45% (active); as for `CCOC(=O)c1cnc(N2CCN(c3ccc(C)cc3C)CC2)c2ccccc12`, 87%.
As for `CC(C)(C)c1ccc(Cn2c(Cc3ccccc3)nc3ccccc32)cc1`, the figure is 0% (active); as for `Cc1ccc(C2=NN(CC(=O)NCCc3ccc(Cl)cc3)C(=O)CC2)cc1`, 117%; as for `COc1ccc(C2C=C(c3ccccc3)Nc3nc(NC(=O)/C=C/c4ccccc4)nn32)cc1` (configuration not stated), 59%.
Take `CCOc1ccc(C2C(=O)N(C3CCCCCC3)CC(=O)N2Cc2ccc(C)cc2)cc1OC` (configuration not stated): the survival was 96%.
As for `Cc1ccc(C)c(NC(=O)/C(C#N)=C/c2ccc(C(C)C)cc2)c1`, the figure is 66%.
For `CC(=O)c1ccc(NC(=O)Cn2cc(S(=O)(=O)Cc3cccc(Cl)c3)c3ccccc32)cc1` the value was 113%.
On to `CCc1ccc(CNC(=O)C2CCN(c3nnc(-n4c(C)ccc4C)s3)CC2)cc1`, for which the survival is 86%.
`COc1ccccc1CNc1nc2ccccc2c2nc(-c3cccnc3)nn12`: the survival is 48% (active).
As for `Cc1ccsc1CN(C(=O)COc1ccc(Cl)cc1)C1CCS(=O)(=O)C1` (configuration not stated), the figure is 86%; as for `CCOc1ccc(OCC)c(NS(=O)(=O)c2ccc3[nH]c(=O)ccc3c2)c1`, 8% (active).
On to `CC1=C(C(=O)OC2CCCCCC2)C(c2c(F)cccc2Cl)CC(=O)N1` (configuration not stated), for which the survival was 57%.
With `Cc1cccc(NC(=O)C2CCN(S(=O)(=O)c3ccc(F)cc3)CC2)c1C`, the survival is 60%.
Consider `O=C(Nc1sc2c(c1C(=O)Nc1ccccc1Cl)CCCC2)c1ccccc1F`, for which the survival was 48% (active).
For `Cc1cccc(CNC(=O)c2sc3ncnc(N(C)C4CCCCC4)c3c2C)c1` the value was 46% (active); for `COc1cc2nc(NCCc3ccccc3)n3nc(-c4cccnc4)nc3c2cc1OC`, 118%.
For `COc1ccccc1NC(=O)Cn1nc2c3cc(F)ccc3n(Cc3cccc(C)c3)cc-2c1=O` the value was -2% (active); for `COc1ccc(OC)c(CCNC(=O)C2=C(C)C(=O)OC23CCC(C)CC3)c1` (configuration not stated), 86%; for `COc1cccc(C(=O)NC(=S)NCc2ccco2)c1`, 93%.
For `Cc1cc(C)cc(OC(=O)c2cc(-c3ccc(Cl)cc3)on2)c1` the value was 94%; for `CCOc1ccc(-c2cc(NC(=O)Nc3cccc(C(C)=O)c3)c(C(=O)OC)s2)cc1`, 53%; for `CCCS(=O)(=O)N1CCC(N2CCN(Cc3ccc(F)cc3)C(=O)C2=O)CC1`, 83%.
Regarding `O=C(Nc1ccc(N2CCC(N3CCCCC3)CC2)c(C(=O)O)c1)c1ccc(Br)cc1`, the survival was 101%.
For `COc1cc(C(=O)N2CCN(CCc3ccncc3)CC2)cc(OC)c1OC` the value was 89%; for `COc1ccc(-c2cc(C(=O)N3CCCCC3C)no2)cc1OC` (configuration not stated), 58% (active); for `CCOc1ccccc1NC(=O)c1cccc2c1C(=O)N(C1CCCCC1)C2`, 92%.
For `CCOC(=O)C1=C(CN(CC)Cc2ccccc2)NC(=O)NC1c1ccc(OC)cc1` (configuration not stated) the value was 65%.
Turning to `CN(C)S(=O)(=O)N(CC(=O)NCCSCc1ccc(Cl)cc1Cl)c1ccccc1`, the survival is 47% (active).
As for `CCOc1ccc(CNC(=O)C2CCN(S(=O)(=O)c3cn(C)cn3)CC2)cc1`, the figure is 99%; as for `COc1ccc(CNC(=O)C2=C(C)C(=O)OC23CCCCC3)cc1`, 82%.
Take `COc1cccc(N2CCN(C(=O)CCc3c(C)nc4c(c3C)c(=O)n(C)c(=O)n4C)CC2)c1`: the survival is 98%.
As for `COc1ccc(CC(CC(=O)O)C(=O)NCc2ccccc2)cc1` (configuration not stated), the figure is 81%; as for `COc1ccc(NC(=O)CSc2c3c(nc4ccc(Cl)cc24)CCCC3)cc1Cl`, 55%.
As for `CC1(C(=O)C[n+]2cccc(C(N)=O)c2)CCC(=O)O1` (configuration not stated), the figure is 92%; as for `Cc1ccc(NC(=O)N2CCN(c3ccc(Cl)c(Cl)c3)CC2)cc1`, 102%.
With `COc1ccc(-c2[nH]c(-c3ccccc3)nc2SCC(=O)Nc2ccc3c(c2)OCO3)cc1`, the survival is 51%.
As for `CC(C)c1ccc(NC(=O)c2ccc(F)c(S(=O)(=O)N3CCc4ccccc43)c2)cc1`, the figure is 83%; as for `CCOC(=O)C1CCN(C(=O)c2ccc3c(c2)sc2nc(-c4ccc(OC)cc4)cn23)CC1`, 78%.
For `Cc1cccc(CNC(=O)c2ccc3c(c2)N(C)CCS3)c1` the value was 65%.
With `COc1ccc(CNC(=O)c2ccc(-c3nc(CSc4ccc(C)cc4)c(C)o3)cc2)cc1OC`, the survival was -1% (active).
Regarding `CCc1ccccc1NC(=O)CN(Cc1ccccc1)S(=O)(=O)c1ccc2nc(C)sc2c1`, the survival is 102%.
For `Cc1nn(C)c2c1c(C(F)(F)F)cc(=O)n2C(C)C(=O)NCCc1ccc(Cl)cc1` (configuration not stated) the value was 81%; for `Cc1ccc(S(=O)(=O)Cn2nnnc2CN(Cc2ccco2)Cc2cccs2)cc1`, 61%.
For `O=C(NCc1cccc(Br)c1)C1CCCCN1S(=O)(=O)c1ccc(F)cc1` (configuration not stated) the value was 89%.
`CCOc1ccc(NC(=O)c2cnn3c2NC(c2ccccc2)=CC3c2cccc(OC)c2OC)cc1` (configuration not stated): the survival was 62%.
Take `CN1CC2(C)CN(C(=O)c3ccccc3Cl)CC(C)(C1)C2`: the survival is 88%.
On to `CCn1c(=O)c2cc(C(=O)NCc3cc(OC)ccc3OC)sc2c2ccccc21`, for which the survival was 54% (active).
As for `Cc1cccc(C(=O)Nc2c3c(nn2-c2ccc(Cl)cc2)CS(=O)(=O)C3)c1`, the figure is 74%.
For `O=C(c1cccc(Cl)c1)N1CCC(c2nc3c(nnn3Cc3ccc(F)cc3F)c(=O)[nH]2)CC1` the value was 11% (active).

These data come from PubChem BioAssay AID463173 (ICCB-Longwood Screening Facility, Harvard Medical School, 2010).
